This is part of a sample that, as a whole, favours compounds with a hit. Of some 83,000 tested, about 20% had one in any assay.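 In brief: 96-well plates, 48 h treatment, single concentration, percent growth endpoint.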 Values without a mark were called inactive. The source made the active and inactive calls. How the source made its calls: active means growth percent below 10; inactive means the rest.
How the values were obtained:
Experiment in all cases: NCI-60 one-dose screen, 48 h (100 = growth as untreated, 0 = no growth, -100 = all killed)
Details in all cases: 10 µM unless noted
NCI-H23 lung = system: NCI-H23 lung
NCI-H226 lung = system: NCI-H226 lung
NCI-H322M lung = system: NCI-H322M lung
HOP-62 NSCLC = system: HOP-62 NSCLC
NCI-H460 lung = system: NCI-H460 lung
HOP-92 NSCLC = system: HOP-92 NSCLC
NCI-H522 lung = system: NCI-H522 lung
A549/ATCC NSCLC = system: A549/ATCC NSCLC
786-0 renal = system: 786-0 renal
COLO 205 colon = system: COLO 205 colon
DU-145 prostate = system: DU-145 prostate
K-562 leukemia = system: K-562 leukemia
MALME-3M melanoma = system: MALME-3M melanoma
MDA-MB-231 breast = system: MDA-MB-231 breast
RXF 393 renal = system: RXF 393 renal
SF-268 CNS = system: SF-268 CNS
SF-295 CNS = system: SF-295 CNS
SF-539 CNS = system: SF-539 CNS
UACC-257 melanoma = system: UACC-257 melanoma
M14 melanoma = system: M14 melanoma

SMILES | growth (NCI-H23 lung) | growth (NCI-H226 lung) | growth (NCI-H322M lung) | growth (HOP-62 NSCLC) | growth (NCI-H460 lung) | growth (HOP-92 NSCLC) | growth (NCI-H522 lung) | growth (A549/ATCC NSCLC) | growth (786-0 renal) | growth (COLO 205 colon) | growth (DU-145 prostate) | growth (K-562 leukemia) | growth (MALME-3M melanoma) | growth (MDA-MB-231 breast) | growth (RXF 393 renal) | growth (SF-268 CNS) | growth (SF-295 CNS) | growth (SF-539 CNS) | growth (UACC-257 melanoma) | growth (M14 melanoma)
C=C(C)[C@@H]1CC[C@]2(C(=O)NNC(=O)c3cccnc3)CC[C@]3(C)[C@H](CC[C@@H]4[C@@]5(C)CCCNC(C)(C)[C@@H]5CC[C@]43C)[C@@H]12 | 84.4% | 83.2% | 101% | 84.9% | 95.9% | 50.5% | 99.4% | 71.6% | 94.8% | 20.6% | 91.3% | 1.18% (active) | 66.6% | 87% | 79.7% | 87% | 90.3% | 81.3% | 61.9% | 63.8%
N#CC1c2ccccc2-c2ccccc2N1C(=O)c1ccccc1 (stereo not given) | 22.6% | 17.8% | 57% | 48.7% | 18.1% | 45.2% | 14.5% | 31.8% | 17% | -1.39% (active) | 11.9% | 41.5% | 84% | 16.6% | 31.7% | 34.4% | 4.01% (active) | 0.949% (active) | 75.9% | 2.12% (active)
CN1CCN(c2ccc3nc(-c4[nH]ncc4Nc4ncnc5[nH]ccc45)[nH]c3c2)CC1 | -1.38% (active) | -10.2% (active) | 1.88% (active) | -0.445% (active) | 21% | 26.9% | -4.39% (active) | 24% | 2.96% (active) | -59.8% (active) | 7.18% (active) | 7.3% (active) | -16.6% (active) | -13% (active) | -71.7% (active) | -9.53% (active) | -1.58% (active) | -43.6% (active) | 11.7% | 3.42% (active)
Oc1cccc2ccc(N/N=C/c3cc(CN4CCCCC4)c(O)c4ncccc34)nc12 | -10.8% (active) | -30% (active) | 25.5% | 1.83% (active) | -40.3% (active) | 36.9% | -16% (active) | -10.3% (active) | 5.33% (active) | 8.41% (active) | 24.1% | 13.1% | 19.1% | -4.71% (active) | 9.94% (active) | 12.6% | -5.38% (active) | 4.73% (active) | 13.4% | -24.8% (active)
C=C(C)[C@@H]1CC[C@]2(C)CC[C@]3(C)[C@H](CC[C@@H]4[C@@]5(C)CCCNC(C)(C)[C@@H]5CC[C@]43C)[C@@H]12 | 94.1% | 96.5% | 99.5% | 101% | 48.4% | 76.6% | 106% | 51.3% | 102% | 8.77% (active) | 75.6% | 4.15% (active) | 88.9% | 96.7% | 88.4% | 104% | 106% | 98.2% | 107% | 79.6%
Cc1cc2nc3c4cc(Cl)ccc4n(CCN(C)C)c3nc2cc1C | 10.7% | 10.4% | 9.53% (active) | 22.1% | 1.36% (active) | 25.8% | 19.7% | 3.82% (active) | 14.3% | -49.6% (active) | 15.3% | 3.43% (active) | -45.5% (active) | 7.77% (active) | -0.246% (active) | 33.3% | 11.4% | 14.1% | 38.7% | -45.7% (active)
Fc1ccc(Nc2ccc3c(OCCCN4CCOCC4)cccc3n2)cc1F | 79% | 64.6% | 73.3% | 89.6% | 55.7% | 63.9% | 83.8% | 75.4% | 74% | -7.44% (active) | 76.9% | 1.64% (active) | 70.3% | 29.8% | 80.5% | 71.3% | 78.3% | 52.2% | 94% | 69.2%
CCCCC[C@H]1C/C=C2/C(=O)C(Cl)=C[C@@H]2C/C=C\CCCC(=O)O[C@@H](CCCCC)C/C=C2/C(=O)C(Cl)=C[C@@H]2C/C=C\CCCC(=O)O1 | -24.7% (active) | -34.3% (active) | -31.2% (active) | -52.8% (active) | -27.2% (active) | -63.4% (active) | -67.3% (active) | -51.4% (active) | -66.9% (active) | -76.4% (active) | -31.4% (active) | 0.851% (active) | -14.1% (active) | -29.9% (active) | -87.5% (active) | 1.58% (active) | -27.3% (active) | -11.3% (active) | -63.5% (active) | -61.5% (active)
Nc1ncnc2nc(Br)[nH]c12 | 92.7% | 85.9% | 108% | 98% | 106% | 94.7% | 85.9% | 77.1% | 95.1% | 103% | 102% | 89.6% | 100% | 99.8% | 103% | 98.3% | 102% | 103% | 87.7% | 92.1%
CC(C)=CCC[C@](C)(O)[C@H]1CC[C@]2(C)[C@@H]1CC[C@@H]1[C@@]3(C)C/C(=C/c4ccc(Br)cc4)C(=O)C(C)(C)[C@@H]3CC[C@]12C | 85.3% | 82.7% | 101% | 98.5% | 96.3% | 75.5% | 96.4% | 76.6% | 93.8% | 99.1% | 85.6% | 85.2% | 88.7% | 85.8% | 92.9% | 92.6% | 101% | 99.5% | 91.2% | 80.3%
CC1=NN(c2ccc(S(=O)(=O)O)cc2Cl)C(=O)C1 | 92.5% | 101% | 112% | 90% | 103% | 91.7% | 97.4% | 99.7% | 97.6% | 112% | 162% | 115% | 129% | 102% | 108% | 127% | 105% | 92.9% | 110% | 96.1%
Clc1ccc2c(NCCNc3nc(-c4ccccc4)cc(-c4ccccc4)n3)ccnc2c1 | -47.3% (active) | -56.2% (active) | -10.5% (active) | -73.6% (active) | -73% (active) | -66.8% (active) | -69.9% (active) | -75.2% (active) | -90.8% (active) | -72.2% (active) | -34.1% (active) | -46.6% (active) | -89.3% (active) | -80.9% (active) | -88.2% (active) | -59.7% (active) | -75.8% (active) | -81.1% (active) | 77.8% | -75.4% (active)
CC[C@H](CC[C@@H](C)[C@H]1CC[C@H]2[C@@H]3/C(=C/c4cccnc4)C(=O)C4=CC(=O)CC[C@]4(C)[C@H]3CC[C@]12C)C(C)C | 69.3% | 87.5% | 98.4% | 99.2% | 98.5% | 81.6% | 91% | 54.4% | 105% | 113% | 103% | 76.4% | 97.6% | 95.2% | 91.2% | 103% | 86.5% | 105% | 87.8% | 88%
Cc1nc([P+](c2ccccc2)(c2ccccc2)c2ccccc2)c(Sc2sc(-c3ccccc3)nc2[P+](c2ccccc2)(c2ccccc2)c2ccccc2)o1 | 3.75% (active) | 47.6% | 28.2% | 9.57% (active) | 3.38% (active) | -18.9% (active) | 3.53% (active) | 11.5% | 20.2% | -43.4% (active) | 19.7% | 9.67% (active) | 6.38% (active) | 14.2% | 26.7% | 18.2% | 1.87% (active) | 22.3% | 8.5% (active) | 15.5%
Cc1ccc(-c2ccc(/C=C(\C#N)c3nc(-c4ccco4)cs3)o2)cc1 | 95% | 92.7% | 90.2% | 97.5% | 99.3% | 100% | 96.4% | 103% | 106% | 99.1% | 108% | 95% | 109% | 93% | 136% | 107% | 96.6% | 103% | 113% | 93.7%

From PubChem BioAssay (NCI)
